Broadly, the AC50 is the concentration giving half of the maximal activity seen.

In PubChem BioAssay (EPA / NIEHS) one finds outcome and AC50 data, which are given here for eight compounds.

The nature of test [1]: ATG_RORE_CIS: Attagene CIS-FACTORIAL HepG2 Assay for human RAR-related Orphan Receptor Element (RORE) (AID 2282959). The note with it: HepG2 Attagene cis-factorial RORE reporter, mRNA; actives raise or lower the signal. The essentials: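 Endogenous factor activity at a cis response element is read as reporter transcript levels in HepG2 cells, 24 h post-dose. Transcripts are quantified by RT-PCR with capillary electrophoresis, and data fitted in both directions against DMSO.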

A short description of test [2]: ATG_Sox_CIS: Attagene CIS-FACTORIAL HepG2 Assay for human SRY-box transcription factor (SOX) (AID 2282960). The note with it: HepG2 Attagene cis-factorial SOX reporter, mRNA; actives raise or lower the signal. The essentials: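 Measures mRNA induction of a SOX1-associated reporter in HepG2 after 24 h dosing. Fluorescently labelled RT-PCR fragments are separated by capillary electrophoresis, and gain or loss relative to DMSO control is fitted.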

Test [3] addresses Transcription factor Sp1 (Homo sapiens) (UniProt P08047). In words: ATG_Sp1_CIS: Attagene CIS-FACTORIAL HepG2 Assay for human Specificity Protein 1 (Sp1) (AID 2282961). The note with it: HepG2 Sp1 cis-reporter transcription, actives raise or lower the signal. An outline of the steps:
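Cells: HepG2, transiently transfected with cis-regulated multiplexed reporters. Exposure: 24 h. Detection: reporter transcripts amplified, fluorescently labeled, restriction-digested and sized by capillary electrophoresis. Analysis: bidirectional fit relative to DMSO.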

The nature of test [4]: ATG_SREBP_CIS: Attagene CIS-FACTORIAL HepG2 Assay for human Sterol Regulatory Element Binding (SREBP) (AID 2282962). The settings on record: HepG2 Attagene cis-factorial SREBP reporter, mRNA; actives raise or lower the signal. The essentials: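 Endogenous SREBP activity read as cis-element-driven reporter transcript in transiently transfected HepG2, 24 h post-dosing; quantified via RT-PCR plus capillary electrophoresis of fluorescent fragments. Gain or loss of signal fitted relative to DMSO baseline.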

Test [5] deals with Signal transducer and activator of transcription 3 (Homo sapiens) (UniProt P40763). In words: ATG_STAT3_CIS: Attagene CIS-FACTORIAL HepG2 Assay for human Signal Transducer and Activator of Transcription 3 (STAT3) (AID 2282963). The settings on record: HepG2, Attagene cis-factorial STAT3 reporter transcription; actives raise or lower the signal. An outline of the steps:
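Fluorescence intensity of 6-FAM-labelled reporter fragments, separated by capillary electrophoresis after RT-PCR, gave the signal. Cells were HepG2 transfected with cis-element reporter units and treated 24 h; fitting was bidirectional relative to DMSO.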

The nature of test [6]: ATG_TA_CIS: Attagene CIS-FACTORIAL HepG2 Assay for human TA Basal Promoter (AID 2282964). The settings on record: HepG2 Attagene CIS-factorial TA basal promoter reporter; actives raise or lower the signal. The essentials: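 Transfected HepG2, 24 h compound exposure; RNA → RT-PCR → FAM primer extension → HpaI cut → CE fluorescence. Gain/loss-of-signal fitted against DMSO negative control. Background-control readout.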

The nature of test [7]: ATG_TCF_b_cat_CIS: Attagene CIS-FACTORIAL HepG2 Assay for human T-Cell-Factor with beta-catenin (TCF/b-cat) (AID 2282965). The settings on record: HepG2 TCF/beta-catenin cis-reporter transcription, actives raise or lower the signal. The essentials: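 HepG2, transient MRTU transfection, cis-element-driven reporters (endogenous TFs). 24 h compound exposure. Readout: reporter mRNA by RT-PCR + 6-FAM primer extension, HpaI digest, capillary electrophoresis. Gain/loss fit vs DMSO baseline.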

Test [8] can be described thus: ATG_TAL_CIS: Attagene CIS-FACTORIAL HepG2 Assay for human TAL Basal Promoter (AID 2282966).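 Note: background control endpoint measuring basal TAL promoter reporter mRNA not a specific factor.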 The note with it: HepG2 Attagene cis-factorial TAL promoter reporter; actives raise or lower the signal. The essentials: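 Endogenous transcription-factor activity is sensed in HepG2 cells through transfected cis-promoter reporter constructs. After 24 h dosing, reporter transcripts are quantified by RT-PCR and capillary electrophoresis. Gain or loss of signal is fitted relative to DMSO.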

Test [9] is described as follows: ATG_TGFb_CIS: Attagene CIS-FACTORIAL HepG2 Assay for human Transforming Growth Factor (TGF) (AID 2282967). The settings on record: HepG2 Attagene CIS TGFb reporter, mRNA transcription; actives raise or lower the signal. The essentials: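 Readout: fluorescently labeled reporter cDNA fragments resolved by capillary electrophoresis after RT-PCR. Transfected HepG2 cells dosed for 24 h; endogenous TF activity at TGFB1-linked cis element; gain or loss fitted relative to DMSO.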

Test [10] has as its target Steroid hormone receptor ERR1 (Homo sapiens) (UniProt P11474). As to the kind of experiment: ATG_ERRa_TRANS: Attagene TRANS-FACTORIAL HepG2 Assay for human Estrogen-Related Receptor alpha (ERRa) (AID 2282971; active = hit-call score of the fitted dose curve at least 0.9, where 1 is the maximum). The settings on record: HepG2 Attagene TRANS reporter, ERRa transactivation. The essentials: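 HepG2 cells were transiently transfected with multiple GAL4-UAS reporter units, then dosed with compound for 24 h. Total RNA was reverse-transcribed, reporter cDNA PCR-amplified and fluorescently labelled, and fragments resolved by capillary electrophoresis; induction was compared with DMSO.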

Test [11] is described as follows: ATG_GAL4_TRANS: Attagene TRANS-FACTORIAL HepG2 Assay for GAL4 (Internal Marker) (AID 2282976; active = hit-call score of the fitted dose curve at least 0.9, where 1 is the maximum). The note with it: HepG2 Attagene TRANS GAL4 internal marker reporter. The essentials:
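Fluorescence from capillary electrophoresis of labelled RT-PCR products quantifies reporter mRNA induction after 24 h dosing of HepG2 cells carrying transfected GAL4-UAS reporter transcription units. Vehicle DMSO serves as baseline.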

Test [12] can be described thus: ATG_PPRE_CIS: Attagene CIS-FACTORIAL HepG2 Assay for human Peroxisome Proliferator-activated Response Element (PPRE) (AID 2282958). The settings on record: HepG2 PPRE cis-element reporter, Attagene transcription factor profiling; actives raise or lower the signal. The essentials: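 In this cell-based multiplex, a PPRE cis element drives a reporter sequence in transiently transfected HepG2 cells. Following 24 h treatment, labeled cDNA amplicons are sized and quantified by capillary electrophoresis, with DMSO defining baseline.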

Test [13] in a line: ATG_VDRE_CIS: Attagene CIS-FACTORIAL HepG2 Assay for human Vitamin D Receptor Element (VDRE) (AID 2282968). The note with it: HepG2 VDRE cis-reporter transcription, actives raise or lower the signal. An outline of the steps:
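Compounds were applied for 24 h to HepG2 cells transfected with promoter-regulated reporter units. Total RNA was reverse-transcribed, and reporter amplicons were fluorescently labelled and sized by capillary electrophoresis.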

For test [14], the target named is X-box-binding protein 1 (Homo sapiens) (UniProt P17861). In words: ATG_Xbp1_CIS: Attagene CIS-FACTORIAL HepG2 Assay for human X-box Binding Protein 1 (XBP1) (AID 2282972). The note with it: HepG2 XBP1 cis-element reporter, Attagene multiplex; actives raise or lower the signal. The essentials:
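Reporter transcripts were quantified by RT-PCR with fluorescent primer extension and capillary electrophoresis after 24 h chemical exposure. Cells: transiently transfected HepG2 carrying cis-regulated reporter constructs; data fitted bidirectionally relative to DMSO.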

Test [15] concerns the target Estrogen receptor (Homo sapiens) (UniProt P03372). As to the kind of experiment: ATG_ERa_TRANS: Attagene TRANS-FACTORIAL HepG2 Assay for human Estrogen Receptor alpha (ERa) (AID 2282970; active = hit-call score of the fitted dose curve at least 0.9, where 1 is the maximum). The note with it: HepG2 Attagene TRANS ERa GAL4 reporter, mRNA. An outline of the steps: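 Transfected HepG2 cells carrying GAL4-UAS-driven reporter units were dosed for 24 hours. Total RNA was reverse-transcribed, reporter sequences PCR-amplified, FAM-labelled, HpaI-digested and resolved by capillary electrophoresis. Increases over DMSO control defined activity.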

For test [16], the target named is Nuclear receptor subfamily 1 group I member 3 (Homo sapiens) (UniProt Q14994). In words: ATG_CAR_TRANS: Attagene TRANS-FACTORIAL HepG2 Assay for human Constitutive Androstane Receptor (CAR) (AID 2282969; active = hit-call score of the fitted dose curve at least 0.9, where 1 is the maximum;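 note: activators raise reporter mRNA above DMSO so AC50 marks induction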). The settings on record: HepG2 Attagene TRANS-FACTORIAL CAR reporter. The essentials: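 Transiently transfected HepG2, multiplex TRANS reporters (CAR-Gal4 chimera driving GAL4-UAS reporter). 24 h dosing. Readout: reporter transcript by RT-PCR + capillary electrophoresis, fluorescence intensity; positive direction vs DMSO.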

Test [17] can be described thus: ATG_M_19_TRANS: Attagene TRANS-FACTORIAL HepG2 Assay for M19 Transcription Factor (Internal Marker) (AID 2282974; active = hit-call score of the fitted dose curve at least 0.9, where 1 is the maximum). The note with it: HepG2 Attagene TRANS-FACTORIAL M19 internal marker reporter. The essentials: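 Reporter mRNA induction was measured in transfected HepG2 cells 24 h after dosing. Endpoint fitted upward relative to DMSO and serves as a background control within the multiplexed TRANS panel.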

A short description of test [18]: ATG_Hpa5_TRANS: Attagene TRANS-FACTORIAL HepG2 Assay for human GAL4-Hpa5 Hepatocyte Transcription Factor Basal Promoter (AID 2282975; active = hit-call score of the fitted dose curve at least 0.9, where 1 is the maximum). The settings on record: HepG2 Attagene GAL4-Hpa5 transcription reporter. An outline of the steps:
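Gain-of-signal versus DMSO is fitted for reporter mRNA quantified by RT-PCR and capillary electrophoresis after 24 h exposure. This endpoint is an internal background marker in transiently transfected HepG2 cells carrying GAL4-UAS reporter units.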

“And” between values parts separate entries of the source, which are not always exact repeats. Equal values may be shown once. Records with an inconclusive call do not appear. Some compounds were tested as several samples or in several runs, with calls that do not always agree. The source made the active and inactive calls. Rule for the calls, unless noted: active = hit-call score of the fitted dose curve at least 0.9, where 1 is the maximum; inactive = score below 0.9.

Chain of Signal transducer and activator of transcription 3 (Homo sapiens) (P40763 whole entry, looked up, the tested form may be a part): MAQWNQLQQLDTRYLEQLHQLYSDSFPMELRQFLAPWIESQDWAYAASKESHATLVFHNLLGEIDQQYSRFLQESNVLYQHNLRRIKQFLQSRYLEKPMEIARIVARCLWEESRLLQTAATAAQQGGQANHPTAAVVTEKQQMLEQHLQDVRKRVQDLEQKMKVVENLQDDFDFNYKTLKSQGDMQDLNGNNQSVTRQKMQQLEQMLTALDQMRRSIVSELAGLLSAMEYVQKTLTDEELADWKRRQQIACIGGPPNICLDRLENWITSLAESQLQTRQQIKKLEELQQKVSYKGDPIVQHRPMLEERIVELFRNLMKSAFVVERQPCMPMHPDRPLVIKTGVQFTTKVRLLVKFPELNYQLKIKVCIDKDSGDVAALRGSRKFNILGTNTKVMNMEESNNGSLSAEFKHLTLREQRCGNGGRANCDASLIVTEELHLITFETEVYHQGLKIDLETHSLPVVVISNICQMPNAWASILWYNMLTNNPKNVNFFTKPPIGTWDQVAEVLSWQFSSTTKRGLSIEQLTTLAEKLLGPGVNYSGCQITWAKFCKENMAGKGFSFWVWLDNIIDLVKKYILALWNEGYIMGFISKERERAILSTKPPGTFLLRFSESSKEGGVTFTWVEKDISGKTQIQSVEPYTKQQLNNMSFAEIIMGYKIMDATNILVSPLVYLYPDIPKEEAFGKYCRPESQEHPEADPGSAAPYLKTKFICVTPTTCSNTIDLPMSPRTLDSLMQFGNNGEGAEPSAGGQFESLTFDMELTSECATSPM
Chain of X-box-binding protein 1 (Homo sapiens) (P17861 whole entry, looked up): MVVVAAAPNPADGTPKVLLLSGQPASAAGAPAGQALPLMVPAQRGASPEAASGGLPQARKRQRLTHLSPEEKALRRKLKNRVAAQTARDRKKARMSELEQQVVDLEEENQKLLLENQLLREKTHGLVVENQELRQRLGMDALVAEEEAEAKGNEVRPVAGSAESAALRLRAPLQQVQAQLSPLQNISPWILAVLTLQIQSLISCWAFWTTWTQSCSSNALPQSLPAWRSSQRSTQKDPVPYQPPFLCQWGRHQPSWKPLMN
Chain of Estrogen receptor (Homo sapiens) (P03372 whole entry, looked up, the tested form may be a part): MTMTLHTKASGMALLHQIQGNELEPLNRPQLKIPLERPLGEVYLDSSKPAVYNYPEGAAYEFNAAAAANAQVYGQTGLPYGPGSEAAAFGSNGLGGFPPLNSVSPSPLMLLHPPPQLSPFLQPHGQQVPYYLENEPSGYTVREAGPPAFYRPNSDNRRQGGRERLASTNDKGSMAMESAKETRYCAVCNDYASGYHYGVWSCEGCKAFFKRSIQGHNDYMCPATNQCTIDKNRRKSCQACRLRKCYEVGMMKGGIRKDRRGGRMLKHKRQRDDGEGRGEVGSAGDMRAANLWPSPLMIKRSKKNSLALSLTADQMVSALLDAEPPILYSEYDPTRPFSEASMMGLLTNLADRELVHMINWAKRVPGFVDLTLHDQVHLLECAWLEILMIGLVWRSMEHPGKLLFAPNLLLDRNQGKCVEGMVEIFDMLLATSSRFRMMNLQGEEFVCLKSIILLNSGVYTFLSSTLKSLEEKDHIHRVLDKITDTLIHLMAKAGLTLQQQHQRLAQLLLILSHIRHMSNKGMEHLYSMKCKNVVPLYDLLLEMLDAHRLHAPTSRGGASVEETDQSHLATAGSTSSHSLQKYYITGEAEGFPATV
Chain of Transcription factor Sp1 (Homo sapiens) (P08047 whole entry, looked up): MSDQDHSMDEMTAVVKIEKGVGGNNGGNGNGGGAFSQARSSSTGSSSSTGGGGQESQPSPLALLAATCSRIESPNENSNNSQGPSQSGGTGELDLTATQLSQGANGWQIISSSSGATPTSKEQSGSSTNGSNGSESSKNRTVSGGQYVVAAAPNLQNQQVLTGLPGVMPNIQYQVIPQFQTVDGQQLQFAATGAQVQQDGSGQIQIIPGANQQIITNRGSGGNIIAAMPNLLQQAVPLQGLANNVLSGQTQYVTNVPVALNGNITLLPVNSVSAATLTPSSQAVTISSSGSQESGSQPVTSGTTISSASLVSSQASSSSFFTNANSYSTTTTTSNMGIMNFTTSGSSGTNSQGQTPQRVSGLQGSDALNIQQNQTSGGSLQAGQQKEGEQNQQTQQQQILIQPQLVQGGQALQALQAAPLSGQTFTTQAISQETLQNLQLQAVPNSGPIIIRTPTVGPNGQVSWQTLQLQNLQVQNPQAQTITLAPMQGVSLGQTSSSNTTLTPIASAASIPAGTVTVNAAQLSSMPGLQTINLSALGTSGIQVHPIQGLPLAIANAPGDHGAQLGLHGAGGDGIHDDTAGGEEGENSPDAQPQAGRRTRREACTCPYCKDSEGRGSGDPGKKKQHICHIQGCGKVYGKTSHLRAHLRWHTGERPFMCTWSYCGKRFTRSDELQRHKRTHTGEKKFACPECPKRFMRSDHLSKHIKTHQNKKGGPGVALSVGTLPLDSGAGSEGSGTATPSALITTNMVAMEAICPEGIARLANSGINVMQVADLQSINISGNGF
Chain of Nuclear receptor subfamily 1 group I member 3 (Homo sapiens) (Q14994 whole entry, looked up, the tested form may be a part): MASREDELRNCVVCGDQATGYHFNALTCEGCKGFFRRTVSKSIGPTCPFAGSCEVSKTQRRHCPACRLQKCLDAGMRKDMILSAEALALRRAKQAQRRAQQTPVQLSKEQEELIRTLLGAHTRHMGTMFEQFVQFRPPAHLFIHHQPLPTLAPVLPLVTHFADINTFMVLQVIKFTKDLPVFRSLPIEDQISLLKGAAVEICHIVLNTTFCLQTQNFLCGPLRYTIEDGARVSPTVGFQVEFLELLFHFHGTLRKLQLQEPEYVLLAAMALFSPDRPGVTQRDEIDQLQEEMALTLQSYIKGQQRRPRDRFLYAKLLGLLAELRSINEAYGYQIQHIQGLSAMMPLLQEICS
Chain of Steroid hormone receptor ERR1 (Homo sapiens) (P11474 whole entry, looked up, the tested form may be a part): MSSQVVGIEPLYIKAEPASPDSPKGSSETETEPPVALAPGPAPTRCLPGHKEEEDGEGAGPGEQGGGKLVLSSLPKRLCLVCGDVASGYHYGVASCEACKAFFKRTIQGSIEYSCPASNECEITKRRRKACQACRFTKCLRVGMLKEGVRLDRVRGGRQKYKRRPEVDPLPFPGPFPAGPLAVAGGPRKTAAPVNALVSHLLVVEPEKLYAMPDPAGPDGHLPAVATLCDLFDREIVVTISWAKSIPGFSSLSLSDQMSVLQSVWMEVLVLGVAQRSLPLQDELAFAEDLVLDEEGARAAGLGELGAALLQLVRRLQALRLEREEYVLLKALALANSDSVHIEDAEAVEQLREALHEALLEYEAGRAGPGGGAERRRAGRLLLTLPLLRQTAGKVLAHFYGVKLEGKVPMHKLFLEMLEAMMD

On to `Clc1ccc(C(Cl)(Cl)Cl)cc1`, for which the call in test [1], in [2], in test [3], in test [4], in test [5] and in test [6] was inactive. The compound was classed as inactive in [7], in test [8], in test [9], in [10] and in test [11].
In the case of `CCOCCOC(C)=O`, the compound was called inactive in test [12], in test [1], in [2], in test [3], in test [4] and in test [5]. In addition, the call in [6], in [7], in test [8], in test [9], in test [13] and in test [14] was inactive.
Take `C[C@]12CCC(=O)C=C1CC[C@@H]1[C@@H]2CC[C@]2(C)C(=O)CC[C@@H]12`: the outcome in test [12], in test [1], in test [2], in [3], in test [4] and in test [5] was inactive. Further, the compound was called inactive in test [6], in test [7], in test [8], in test [9], in test [14] and in test [11]. For the same compound, the half-maximal activity concentration (AC50) was 68.4 µM (active) in test [4]; 65.1 nM (active) and 9.14 nM (active) and 9.25 nM (active) in [15].
On to `CCCCCCCCCc1ccc(O)cc1`, for which the compound was called inactive in test [12], in test [2], in test [3], in test [4], in [5] and in [6]. Moreover, the outcome in test [7], in test [8], in test [9], in [13], in test [16] and in test [17] was inactive. The AC50 in [5] was 168 µM (active); in [7] it was 100 µM (active); in test [13] it was 151 µM (active); in [15], 5.66 µM (active) [middle of 4 runs].
Consider `O=C(N[C@H]1CN2CCC1CC2)c1cc2ccoc2cn1`, for which the compound was called inactive in [12], in test [1], in test [2], in test [3], in [4] and in [5]. Besides, the result in test [6], in test [7], in test [8], in test [9], in test [13] and in test [15] was inactive. For the same compound, the outcome in test [14] was inactive.
Regarding `CC#Cc1cc(C)nc(Nc2ccccc2)n1`, the call in [12], in [2], in [3], in [4], in test [5] and in test [8] was inactive. Besides, the call in test [9] was inactive. Besides, the AC50 was 51.6 µM (active) in test [1], 100 µM (active) in [6], 41.8 µM (active) in test [7] and 65.6 µM (active) in test [13].
`CN(C)c1nc(=O)n(C2CCCCC2)c(=O)n1C`: the compound was classed as inactive in [12], in test [1], in [2], in test [3], in test [4] and in [5]. Besides, the result in test [6], in [7], in [8], in test [9], in test [13] and in test [15] was inactive. Besides, the compound was classed as inactive in [14] and in test [18].
Turning to `O=C(O)C(F)(F)C(F)(F)C(F)(F)C(F)(F)C(F)(F)C(F)(F)C(F)(F)C(F)(F)F`, the half-maximal activity concentration (AC50) in [12] was 33.4 µM (active) and 89.8 µM (active) and 34 µM (active); in test [1], 214 µM (active) and 34.7 µM (active); in test [6], 50 µM (active); in [7] it was 33.4 µM (active) and 150 µM (active) and 50 µM (active); in test [9] it was 48.2 µM (active) and 72.7 µM (active); in test [13], 205 µM (active) and 40 µM (active). Besides, in test [15], the concentration at half-maximal activity (AC50) was 27.8 µM (active) and 71.8 µM (active) and 36.7 µM (active). Further, the compound was called inactive in test [1], in [2], in [3], in [4], in test [5] and in test [6]. Moreover, the compound was classed as inactive in test [8], in test [9], in test [13] and in test [17].
